According to the supplement of paper PMC10981050:
Where a name gives a salt, the structure may show the parent alone.

The compounds below were run on K562 (assay: cell viability relative to vehicle control; higher = less cytotoxic). Conditions: 10 µM; SRSF2 genotype: SRSF2 wt/wt.
In short: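 After removal of identity-inconsistent compounds, the Selleck bioactive, kinase and epigenetic probe libraries were screened on CRISPR-edited mutant clones and isogenic wild-type clones of four leukaemia lines. Plates were 384-well, each well holding 2000 cells in 50 µL medium and receiving a single 10 µM acoustically dispensed dose. CellTiter-Glo luminescence was read 48 h later, after the supernatant was taken off. Genedata Screener was used to express viability as percent of the on-plate vehicle control.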

Row | Structure (SMILES) | cell viability [%]
1 | O=c1cc(N2CCOCC2)oc2c(-c3ccccc3)cccc12 | 91.8
2 | C[C@@H]1C(=O)O[C@H](C)[C@H]1C[C@@H](O)[C@](C)(O)[C@H]1CC[C@@]2(O)C3=CC(=O)[C@@H]4C[C@@H](O)[C@@H](O)C[C@]4(C)[C@H]3CC[C@]12C [Cyasterone] | 105
3 | CSCC[C@H](NC(=O)[C@H](CC(C)C)NC(=O)[C@H](Cc1c[nH]c2ccccc12)NC(=O)[C@H](CCC(N)=O)NC(=O)[C@@H](NC(=O)[C@H](Cc1ccccc1)NC(=O)[C@H](CC(=O)O)NC(=O)[C@H](CCC(N)=O)NC(=O)[C@H](C)NC(=O)[C@H](CCCNC(=N)N)NC(=O)[C@H](CCCNC(=N)N)NC(=O)[C@H](CO)NC(=O)[C@H](CC(=O)O)NC(=O)[C@H](CC(C)C)NC(=O)[C@H](Cc1ccc(O)cc1)NC(=O)[C@H](CCCCN)NC(=O)[C@H](CO)NC(=O)[C@H](Cc1ccc(O)cc1)NC(=O)[C@H](CC(=O)O)NC(=O)[C@H](CO)NC(=O)[C@@H](NC(=O)[C@H](Cc1ccccc1)NC(=O)[C@@H](NC(=O)CNC(=O)[C@H](CCC(N)=O)NC(=O)[C@H](CO)NC(=O)[C@@H](N)Cc1cnc[nH]1)[C@@H](C)O)[C@@H](C)O)C(C)C)C(=O)N[C@@H](CC(N)=O)C(=O)N[C@H](C(=O)O)[C@@H](C)O [Glucagon HCl] | 113
4 | CCc1ccc(Cc2ccc3c(c2)[C@]2(OC3)O[C@H](CO)[C@@H](O)[C@H](O)[C@H]2O)cc1 [Tofogliflozin(CSG 452)] | 81.2
5 | CCCCC(C)(O)C/C=C/[C@H]1[C@H](O)CC(=O)[C@@H]1CCCCCCC(=O)OC (mixture of isomers) [Misoprostol] | 84.4
